Laboratory results as given in PubChem BioAssay AID651744 (Broad Institute, 2012).
About 3,100 (55%) of roughly 5,600 compounds were called active. Inconclusive results (about 3%) are left out.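 How the source made its calls: active means mean loss of cell viability signal at or above a set limit, and enough replicates individually reaching it; inconclusive means meets only the mean limit or only the replicate share; inactive means meets neither condition.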 The set was probably picked from earlier hits. A selection follows.

Assay: viability loss of mouse 3T3 cells – cell-based, cherry-pick, single point, set 2, cytotoxicity control, confirmation (AID 651744);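 further: 0% = median of neutral control wells and 100% = median of positive control wells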
Settings: NIH/3T3 viability, CellTiter-Glo ATP luminescence, 90 h; at 24.9 µM; stronger effect = higher value

| SMILES | inhibition |
| --- | --- |
| C[C@@H]1CCCCO[C@H](CN(C)Cc2ccc(C(F)(F)F)cc2)[C@H](C)CN([C@H](C)CO)C(=O)c2cc(NC(=O)Nc3ccc(F)cc3)ccc2O1 | -19.7% (inactive) |
| O=C(Nc1ccc(-c2ccccc2)cc1)[C@H]1[C@H](CO)[C@H]2Cn3c(cccc3=O)[C@H]2N1CC1CC1 | 59.4% (active) |
| Cc1ccccc1S(=O)(=O)N1CC[C@H]2[C@H](CO)Nc3ccc(-c4cccc(F)c4)cc3[C@H]21 | 105% (active) |
| C[C@@H]1CN([C@@H](C)CO)S(=O)(=O)c2ccc(C#Cc3ccc(F)cc3)cc2O[C@H]1CN(C)C(=O)c1ccccn1 | 92.1% (active) |
| C[C@@H]1CCCCO[C@H](CN(C)S(=O)(=O)c2cccs2)[C@H](C)CN([C@H](C)CO)C(=O)c2cc(NS(=O)(=O)c3ccc(F)cc3)ccc2O1 | -27.9% (inactive) |
| C[C@@H]1CN([C@H](C)CO)C(=O)c2cc(NS(C)(=O)=O)ccc2O[C@@H](C)CCCCO[C@H]1CN(C)S(=O)(=O)c1cn(C)cn1 | -25.6% (inactive) |
| O=C(C1CCC1)N1CCCCN2[C@H](CO)[C@H](c3ccc(-c4cccc(F)c4)cc3)[C@@H]2C1 | 1.34% (inactive) |
| COc1ccc(NC(=O)N(C)C[C@H]2OCCCC[C@H](C)Oc3ccc(NC(=O)Nc4ccc(C(F)(F)F)cc4)cc3C(=O)N([C@@H](C)CO)C[C@@H]2C)cc1 | 20.7% (inactive) |
| C[C@@H]1CCCCO[C@H](CN(C)C(=O)Nc2cccc3ccccc23)[C@H](C)CN([C@H](C)CO)C(=O)c2cc(NS(=O)(=O)c3cccs3)ccc2O1 | 2.06% (inactive) |
| COc1ccccc1C#Cc1ccc([C@@H]2[C@H](CO)N3CCCCN(C(=O)C4CCCC4)C[C@@H]23)cc1 | 103% (active) |
| C[C@@H]1CN([C@@H](C)CO)S(=O)(=O)c2ccc(C#Cc3ccc(F)cc3)cc2O[C@H]1CN(C)C(=O)NC1CCCC1 | 90.7% (active) |
| C[C@@H]1CN([C@H](C)CO)S(=O)(=O)c2ccc(C#CC3CCCC3)cc2O[C@@H]1CN(C)Cc1cccnc1 | 104% (active) |
| CC(=O)N1[C@H](CNC(=O)C2CC2)[C@@H](c2ccc(-c3cccc(F)c3)cc2)[C@@H]1CO | 13% (inactive) |
| COc1cccc(S(=O)(=O)N2CCCCN3[C@H](CO)[C@H](c4ccc(C#CC5CC5)cc4)[C@H]3C2)c1 | 104% (active) |
| Cc1ccc(-c2cnc3c(c2)C(=O)N([C@@H](C)CO)C[C@@H](C)[C@H](CN(C)Cc2ccccc2F)O3)cc1 | 92.5% (active) |
| O=C(c1cccnc1)N1CCCCN2[C@@H](CO)[C@H](c3ccc(C#Cc4ccccc4)cc3)[C@@H]2C1 | 66.5% (active) |
| O=C(c1cccc(F)c1)N1CC[C@@H]2[C@@H](CO)Nc3ccc(C#Cc4cccc(F)c4)cc3[C@@H]21 | 105% (active) |
| CC(C)CC#Cc1cnc2c(c1)C(=O)N([C@@H](C)CO)C[C@@H](C)[C@H](CN(C)C(=O)Cc1ccncc1)O2 | 36.6% (active) |
| N#Cc1ccc(-c2ccc3c(c2)[C@@H]2[C@@H](CCN2C(=O)Cc2ccncc2)[C@@H](CO)N3)cc1 | 14.4% (inactive) |
| C[C@@H]1CN([C@H](C)CO)C(=O)c2cc(-c3cncnc3)cnc2O[C@H]1CN(C)C(=O)Nc1ccc2c(c1)OCO2 | 2.69% (inactive) |

| SMILES | inhibition |
| --- | --- |
| O=C(Nc1cccc(F)c1)N1CCCCN2[C@H](CO)[C@H](c3ccc(C#CC4CC4)cc3)[C@@H]2C1 | 22.3% (inactive) |
| CC(C)NC(=O)N(C)C[C@H]1OCc2cn(nn2)CCCC(=O)N([C@@H](C)CO)C[C@H]1C | -9.15% (inactive) |
| CCS(=O)(=O)N1CCCCN2[C@@H](CO)[C@@H](c3ccc(-c4ccccc4)cc3)[C@@H]2C1 | 49.5% (active) |
| C[C@@H]1CN([C@H](C)CO)C(=O)c2cc(NS(=O)(=O)c3cccs3)ccc2O[C@@H](C)CCCCO[C@H]1CN(C)Cc1ccc(C(F)(F)F)cc1 | 103% (active) |
| CCC(=O)N(C)C[C@@H]1Oc2cc(C#CCN(C)C)ccc2S(=O)(=O)N([C@H](C)CO)C[C@H]1C | 5.45% (inactive) |
| CN1C(=O)c2cc(NC(=O)Nc3ccccc3F)ccc2OC[C@H]2O[C@H](CC(=O)NCc3ccc(-c4ccccc4)cc3)CC[C@H]21 | 23% (inactive) |
| COc1ccc(S(=O)(=O)Nc2ccc3c(c2)C(=O)N([C@H](C)CO)C[C@@H](C)[C@@H](CN(C)CC2CCCCC2)OCCCC[C@@H](C)O3)cc1 | 107% (active) |
| C[C@@H]1CN([C@H](C)CO)C(=O)c2cc(NS(=O)(=O)c3cccs3)ccc2O[C@@H](C)CCCCO[C@@H]1CN(C)S(=O)(=O)c1ccc(Cl)cc1 | 2.36% (inactive) |
| C[C@@H]1CCCCO[C@H](CN(C)Cc2ccccc2)[C@H](C)CN([C@H](C)CO)C(=O)c2cc(NS(=O)(=O)c3ccc(Cl)cc3)ccc2O1 | 104% (active) |
| COc1cccc(S(=O)(=O)N2CCCCN3[C@H](CO)[C@H](c4ccc(-c5ccncc5)cc4)[C@H]3C2)c1 | 36.2% (active) |
| CCN(C[C@H]1[C@H](c2ccccc2)[C@H](CO)N1C(=O)C1CC1)C(=O)NC1CCCC1 | 4.07% (inactive) |
| CN(C)C(=O)c1ccc(-c2ccc3c(c2)[C@H]2[C@H](CCN2C(=O)c2ccc4c(c2)OCO4)[C@H](CO)N3)cc1 | -8.51% (inactive) |
| Cc1ccc(S(=O)(=O)N2C[C@@H](O)COC[C@@H]3O[C@H](CC(=O)NCc4ccc(Cl)c(Cl)c4)CC[C@H]32)cc1 | 8.83% (inactive) |
| N#Cc1cccc(-c2ccc([C@H]3[C@H](CO)N4CCCCN(C(=O)Nc5cccc(F)c5)C[C@@H]34)cc2)c1 | 105% (active) |
| COc1ccc(NC(=O)Nc2ccc3c(c2)C(=O)N([C@H](C)CO)C[C@H](C)[C@H](CN(C)S(=O)(=O)c2ccc(Cl)cc2)OCCCC[C@H](C)O3)cc1 | 3.56% (inactive) |
| COc1ccc(C#Cc2cnc3c(c2)C(=O)N([C@@H](C)CO)C[C@H](C)[C@@H](CN(C)C(C)=O)O3)cc1 | 45.4% (active) |
| C[C@@H]1CCCCO[C@H](CN(C)S(=O)(=O)c2ccc(Cl)cc2)[C@H](C)CN([C@@H](C)CO)C(=O)c2cc(NS(=O)(=O)c3cccs3)ccc2O1 | -8.7% (inactive) |
| C[C@@H]1CCCCO[C@@H](CN(C)S(=O)(=O)c2ccc(Cl)cc2)[C@H](C)CN([C@@H](C)CO)C(=O)c2cc(NC(=O)Cc3ccccc3)ccc2O1 | 12.4% (inactive) |
| Cc1noc(C)c1S(=O)(=O)N(C)C[C@H]1Oc2ccc(N(C)C)cc2CC(=O)N([C@H](C)CO)C[C@@H]1C | -3.27% (inactive) |
| COc1ccc(S(=O)(=O)N2CCCCN3[C@H](CO)[C@@H](c4ccc(C#CC(C)C)cc4)[C@H]3C2)cc1 | 105% (active) |

| SMILES | inhibition |
| --- | --- |
| COCC(=O)N1[C@H](CO)[C@@H](c2ccc(C#Cc3ccccc3F)cc2)[C@@H]1C#N | 19.1% (inactive) |
| C[C@H]1CN([C@@H](C)CO)C(=O)c2ccccc2-c2ccccc2CO[C@@H]1CN(C)S(=O)(=O)c1ccc(C(F)(F)F)cc1 | 9.87% (inactive) |
| C[C@@H]1CN([C@H](C)CO)C(=O)CCCn2nncc2CO[C@@H]1CN(C)Cc1ccc(C(=O)Nc2ccccc2N)cc1 | 9.3% (inactive) |
| COc1ccc(S(=O)(=O)Nc2ccc3c(c2)C(=O)N([C@@H](C)CO)C[C@H](C)[C@H](CN(C)Cc2ccc(C(F)(F)F)cc2)O3)cc1 | 35.2% (active) |
| Cc1cc(C(=O)Nc2cccc3c2O[C@@H](CN(C)Cc2ccc(C(=O)Nc4ccccc4N)cc2)[C@H](C)CN([C@@H](C)CO)C3=O)n(C)n1 | 10.2% (inactive) |
| OC[C@H]1[C@H](c2ccc(-c3cccc(F)c3)cc2)[C@@H]2CN(Cc3cncnc3)CCCCN12 | 31.7% (active) |
| C[C@H]1CN([C@@H](C)CO)C(=O)Cc2cc(NC(=O)Cc3cn(C)c4ccccc34)ccc2O[C@@H]1CN(C)Cc1ccccc1 | 18.1% (inactive) |
| C[C@@H]1CN([C@H](C)CO)S(=O)(=O)c2ccc(-c3cccc(F)c3)cc2O[C@H]1CN(C)S(=O)(=O)c1ccc(F)cc1 | 60.5% (active) |
| C[C@H](CO)N1C[C@H](C)[C@H](CN(C)C(=O)Nc2ccc3c(c2)OCO3)Oc2ncc(C#Cc3cccc(F)c3)cc2C1=O | 103% (active) |
| CCCC#Cc1ccc([C@H]2[C@H](CO)N3CCCCN(C(=O)c4ccc5c(c4)OCO5)C[C@@H]23)cc1 | 85.9% (active) |
| C[C@@H]1CN([C@@H](C)CO)C(=O)c2cc(C#CC3CCCCC3)cnc2O[C@H]1CN(C)S(=O)(=O)c1ccccc1 | 106% (active) |
| N#C[C@@H]1[C@H](c2ccc(C#Cc3cccc(F)c3)cc2)[C@@H](CO)N1C(=O)C1CCCC1 | 105% (active) |
| C[C@H](CO)N1C[C@H](C)[C@@H](CN(C)C(=O)C2CCCCC2)Oc2cc(-c3ccccc3)ccc2S1(=O)=O | 33.8% (active) |
| C[C@H]1CN([C@@H](C)CO)C(=O)Cc2cc(NC(=O)Cc3cn(C)c4ccccc34)ccc2O[C@@H]1CN(C)Cc1ccc(C(F)(F)F)cc1 | 69.9% (active) |
| C[C@@H]1CN([C@H](C)CO)C(=O)c2cccc(NC(=O)c3ccc(-c4nccs4)cc3)c2O[C@@H]1CN(C)C(=O)Nc1ccc(C(F)(F)F)cc1 | 44% (active) |
| O=S(=O)(c1ccc(F)cc1)N1CCCCN2[C@H](C1)[C@H](c1ccc(C3=CCCCC3)cc1)[C@@H]2CO | 105% (active) |
| CC(=O)N(C)C[C@@H]1[C@@H](c2ccc(-c3ccccc3F)cc2)[C@@H](CO)N1C(C)=O | -5.68% (inactive) |
| O=C(Nc1ccccc1)N1CCCCN2[C@H](CO)[C@@H](c3ccc(C#Cc4ccccn4)cc3)[C@H]2C1 | 9.74% (inactive) |
| Cc1ccc(S(=O)(=O)Nc2ccc3c(c2)C(=O)N([C@H](C)CO)C[C@H](C)[C@H](CN(C)Cc2ccc(Cl)c(Cl)c2)O3)cc1 | 104% (active) |
| CC(=O)N1CC[C@@H]2[C@H](CO)Nc3ccc(C#Cc4ccccc4F)cc3[C@@H]21 | 33.2% (active) |
